Compound activity deposited in PubChem by National Center for Advancing Translational Sciences (NCATS).
Sampled rows, rich in hits. Any-hit rate of the full collection: about 10%.
PNC assembly inh = High Content Assay for Compounds that inhibit the Assembly of the Perinucleolar Compartment. activity change (PNC), negative = inhibition, % at 10 µM. 3.1% of 140,000 active. AID 2417, 2010. PC3M PTB-GFP, PNC prevalence imaging, 16 h; active compounds read low;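 active = readout at or below -70, meaning at least 70% loss of cells showing the perinucleolar compartment, a nuclear body marking cancer cells; inconclusive = readout between -30 and a set limit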;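 also: plate controls were DMSO wells for no effect and camptothecin positive control wells for full effect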
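Compounds are pinned in duplicate onto adhered PC3M cells stably expressing GFP-tagged PTB and incubated 16 h at 37 C. Cells are then fixed, nuclei stained with Hoechst, and PNC-positive cells counted.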
KinaseGlo FLuc = Counterscreen for Luciferase (Kinase-Glo TM) Inhibition | Luciferin 4-monooxygenase (Photuris pensylvanica), Q27757 | Kinase-Glo luciferase, ATP luminescence, 8 min | Potency, µM (highest dose often 38.3 µM), inactives show top-dose activity change, negative = inhibition, most hits filed as inhibitors | 0.28% of 200,000 active; active = well fitted inhibition curve with a large enough effect; inconclusive = small, poorly fitted or top-dose-only effect; also: potency is read from the fitted curve at half-maximal effect; nearly all actives have a fitted effect of over 60% in size
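Inhibition of Kinase-Glo luciferase light generation was assessed at 10 uM ATP in pH 7.2 imidazole buffer, with luminescence measured after eight minutes at ambient temperature.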
ALDH1A1 inh = qHTS Assay for Inhibitors of Aldehyde Dehydrogenase 1 (ALDH1A1); Aldehyde dehydrogenase 1A1 (Homo sapiens), P00352; Purified ALDH1A1, NADH fluorescence, propionaldehyde substrate; Potency, µM (series often up to 75.3 µM), for the others: at the top dose activity, negative = inhibition, usual class: inhibitors; 7.3% of 220,000 active; AID 1030, 2008;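 also: potency is read from the fitted curve at half-maximal effect; plate controls were no enzyme wells and a reference inhibitor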
Target sequence (P00352 whole entry, looked up): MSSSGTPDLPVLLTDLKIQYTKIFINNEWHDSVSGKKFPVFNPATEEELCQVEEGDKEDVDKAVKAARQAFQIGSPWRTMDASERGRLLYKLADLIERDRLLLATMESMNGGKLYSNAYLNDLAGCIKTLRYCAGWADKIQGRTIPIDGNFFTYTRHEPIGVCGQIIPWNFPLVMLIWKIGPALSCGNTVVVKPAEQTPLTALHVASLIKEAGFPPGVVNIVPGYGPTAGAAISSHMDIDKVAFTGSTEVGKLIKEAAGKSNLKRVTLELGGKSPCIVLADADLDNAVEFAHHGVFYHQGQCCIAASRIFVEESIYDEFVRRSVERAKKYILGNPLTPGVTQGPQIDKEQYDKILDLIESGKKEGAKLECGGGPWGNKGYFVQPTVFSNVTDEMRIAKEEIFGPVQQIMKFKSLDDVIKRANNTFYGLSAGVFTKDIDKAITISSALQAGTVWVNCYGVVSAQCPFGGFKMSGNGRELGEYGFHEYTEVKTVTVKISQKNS
HPGD block = qHTS Assay for Inhibitors of HPGD (15-Hydroxyprostaglandin Dehydrogenase) | Potency, µM, for inactives: at the highest dose activity change, negative = inhibition, actives largely listed as inhibitors | 15-hydroxyprostaglandin dehydrogenase [NAD(+)] (Homo sapiens), P15428 | 4.3% of 150,000 active | purified HPGD, NADH fluorescence kinetic, PGE2 substrate; also: potency is read from the fitted curve at half-maximal effect
Target sequence (P15428 whole entry, looked up): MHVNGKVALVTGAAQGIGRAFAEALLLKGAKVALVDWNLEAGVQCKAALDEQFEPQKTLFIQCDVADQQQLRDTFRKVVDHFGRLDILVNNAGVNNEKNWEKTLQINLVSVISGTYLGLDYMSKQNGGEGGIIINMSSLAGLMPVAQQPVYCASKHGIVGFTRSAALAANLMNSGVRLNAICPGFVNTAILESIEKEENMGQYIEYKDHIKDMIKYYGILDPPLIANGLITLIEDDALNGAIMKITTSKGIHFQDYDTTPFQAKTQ
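NADH formation kinetics: reaction with 30 uM PGE2 and 1 mM NAD+ (final), 20 nM enzyme, Tris-HCl pH 8 with Tween 20, after 15 min compound preincubation at room temperature. Fluorescence change, last versus first of five reads.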
LMNA splice mod = qHTS Assay for Modulators of Lamin A Splicing. HeLa LMNA splicing GFP/RFP minigene ratio, 48 h. Potency, µM (doses to about 46.1 µM), for inactives: top-dose ratio change, negative = inhibition, hits mostly inhibitors. 0.01% of 200,000 active. AID 1487, 2009; active = well fitted inhibition curve with a large enough effect in the signal ratio, with a control signal flat, not every such curve was filed as active; inconclusive = small, poorly fitted or top-dose-only effect, or effect the other way, or a change in a side signal; the % refers to the signal ratio; also: potency is read from the fitted curve at half-maximal effect
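S3 HeLa cells stably expressing lamin A-EGFP splicing minigene plus DsRed2, 600 cells/well, 48 h compound exposure at 37C. Laser-scanning cytometry; analysed as GFP (500-530 nm)/RFP (575-640 nm) total intensity ratio; 0.5% DMSO vehicle.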
* = called active by the depositor; ? = inconclusive; · = no result given; ! = not active in a repeat; [ ] = dose if it differs, or a comment. Unless noted, calls follow the shape of the dose curve; as a rule, active = well fitted inhibition curve with a large enough effect (not every such curve was filed as active); inconclusive = small, poorly fitted or top-dose-only effect, or another doubt; inactive = no such curve, though single readings can be large or run the other way. Unless noted, % is scaled to controls: 0 for no effect and ±100 for the full control effect.

SMILES | PNC assembly inh | KinaseGlo FLuc | ALDH1A1 inh | HPGD block | LMNA splice mod
C[N+]1([O-])[C@H]2CC[C@H]1CC(OC(=O)[C@@H](CO)c1ccccc1)C2 (stereo partly drawn) | · | -3%[7.66 µM] | 12%[13.5 µM] | -9% | 0%
C=Cc1ccccc1 | · | · | ? | -4% | ·
CC(C)C(CCN1C(=O)c2ccccc2C1=O)c1ccco1 (stereo not drawn) | 45 | 2% | 22µM* | -16% | 2%
C[C@@]12CC[C@H]3[C@H](CCC4=CC(=O)CC[C@H]43)[C@H]1CC[C@H]2OC1(O)C(=O)c2ccccc2C1=O | · | -1%[7.66 µM] | 0.32µM* | -1% | ·
CCOC(=O)CC1=C(C(=O)OCC)C2(C(=O)N1CC(=O)OC)C(C#N)=C(N)Oc1ccccc12 (stereo not drawn) | ? | -3% | 1.1µM* | -9% | 9%
CN(C)c1ccc(C=C2C(=O)NC(=O)NC2=O)cc1[N+](=O)[O-] | · | -2% | ? | · | -19%[46 µM]
CCN1CCN(P2(=O)C=C(c3ccccc3)OC(c3ccccc3)=C2)CC1 | -29 | -2% | 14µM* | -7% | 6%
Cn1c(O)c(/C=C/C=Nc2ccccc2)c(=O)n(C)c1=S | -17 | · | 13µM* | · | -17%
C[C@H]1C[C@H](C)C(=O)[C@@H]([C@H](O)CC2CC(=O)NC(=O)C2)C1 | · | 4% | 0% | -8% | ·
Fc1ccc(C(OCCN2CCN(C/C=C/c3ccccc3)CC2)c2ccc(F)cc2)cc1 | · | · | -14% | · | ·
COc1ccc(C(=O)O[C@H]2CC[C@@]3(C)[C@H]4CC[C@H]5[C@]3(C[C@]3(O)[C@H]6CN7C[C@H](C)CC[C@H]7[C@](C)(O)[C@]6(O)[C@H](O)C[C@]53O)O[C@]24O)cc1OC | · | -4%[7.66 µM] | 9%[13.5 µM] | -3% | ·
OC(c1ccc(Cl)cc1)(c1ccc(Cl)cc1)C(Cl)(Cl)Cl | · | · | -5% | -6% | ·
O=C(O)CBr | · | · | -13% | -3% | ·
COc1c(C(C)(C)C)cc([N+](=O)[O-])c(C)c1[N+](=O)[O-] | · | · | ? | -8% | ·
Cc1[nH]n(-c2ccccc2)c(=O)c1C(c1ccc([N+](=O)[O-])cc1)c1c(C)[nH]n(-c2ccccc2)c1=O | -2 | -7% | 13µM* | 28µM* | ?
CCCCC/C=C\C/C=C\C/C=C\CCCCC(=O)NCCc1ccc(O)c(O)c1 | · | -2% | -5% | -3% | ·
Cn1cc(C(=O)c2ccccc2)c2ccccc21 | -8 | -3% | -10% | -14% | -7%
N#CC(c1ccc(Cl)cc1)N1CCOCC1 (stereo not drawn) | · | 3% | 22% | · | ·
O=c1[nH]c(=S)n(C2CC2)c(O)c1/C=N/Nc1cccc2ccccc12 | 16 | · | 2.5µM* | · | -10%
C[C@@H](COc1ccccc1)N(CCCl)Cc1ccccc1 | · | 5%[17.1 µM] | 5%[20.9 µM] | 2% | -7%
CN(C)C(=S)SSC(=S)N(C)C | · | -2% | 0.079µM* | 0.71µM* | ?
CC12CN3CC(C)(CN(C1)C3c1cccs1)C2O (stereo not drawn) | -107* | 3% | 3% | -13% | -3%
Cn1c(=O)c2[nH]cnc2n(C)c1=O.[CH2-][C@H](Cc1cccc2cc(C(=O)O)c(=O)oc12)OC.[Hg].[OH-] | · | -1%[7.66 µM] | 3.2µM* | 4µM* | ·
CCOc1ccc(N2C(=O)/C(=C\c3cccs3)C(=O)NC2=S)cc1 | · | -6% | 18µM* | · | -18%[46 µM]
O=C(O)c1cc(N=Nc2ccc([As](=O)(O)O)cc2)ccc1O | · | 0%[7.66 µM] | 2%[13.5 µM] | -12% | ·
SMILES | PNC assembly inh | KinaseGlo FLuc | ALDH1A1 inh | HPGD block | LMNA splice mod
CCCN(CC#CCOc1ccc(OC)cc1)CCC | 65 | -2% | 20µM* | -10% | 10%
CN(C)c1ccc(C=C2C(=O)NC(=S)NC2=O)cc1[N+](=O)[O-] | · | -5% | 11µM* | · | 5%[46 µM]
Clc1ccc(OCC#CCN2CCCC2)cc1 | · | 1% | ? | · | -2%[46 µM]
CCCCn1c(O)c(C(CC)=Nc2cccc(C(=O)O)c2)c(=O)[nH]c1=O | -90* | 0% | ? | ? | -14%
O=C(O)Cn1cc(/C=C2\C(=O)NC(=O)N(Cc3ccco3)C2=O)c2ccccc21 | · | 0% | 8.9µM* | · | 27%[46 µM]
CN(C(=O)Oc1ccc([N+](=O)[O-])cc1)c1ccccc1 | ? | 1% | ? | -5% | -2%
N#CC(c1ccc(O)cc1)N1CCCCC1 (stereo not drawn) | 64 | -2% | 4.5µM* | -17% | 4%
CC1CN=C(Nc2ccccc2)S1 (stereo not drawn) | -8 | 0% | -9% | 8.9µM* | -5%
c1cc(CN2CC3(CCNCC3)C2)ccn1 | · | 2% | -3% | -8% | ·
O=c1[nH]sc2cc(F)ccc12 | · | -1% | 1.4µM* | · | ?
CCOc1ccc(/C=C2/C(=O)NC(=O)N(CCc3ccc(F)cc3)C2=O)cc1 | ? | -5% | 1.4µM* | 10µM* | -8%
Cc1ccc(N2C(=O)NC(=O)/C(=C\c3cccn3C(C)(C)C)C2=O)cc1 | · | -1% | 0.56µM* | · | 11%[46 µM]
COc1ccc(CCN(C)Cc2ccncc2)cc1OC | -91* | 2% | -51% | -8% | -4%
CC(C)CCNC(=O)c1cc(C(=O)c2cc(Br)ccc2O)cn(CCC(C)C)c1=O | · | -2% | -4% | · | ·
CCCCn1c(O)c(C(CC)=NCCN2CCOCC2)c(=O)[nH]c1=O | 0 | -4% | ? | -13% | 9%
C[C@@H]1O[C@H](O[C@H]2C[C@@H](O)[C@@]3(CO)[C@H]4[C@@H](O)C[C@]5(C)[C@@H](C6=CC(=O)OC6)CC[C@]5(O)[C@H]4CC[C@]3(O)C2)[C@@H](O)[C@H](O)[C@@H]1O | · | -4%[17.1 µM] | -1%[20.9 µM] | 0% | ?
COc1ccc(C(C)=O)cc1COC(=O)c1ccc2ccccc2n1 | · | 7% | 14µM* | · | 16%[46 µM]
C=C(C)[C@]12C[C@@H](C)[C@@]34OC(Cc5ccccc5)(O[C@@H]1[C@@H]3C=C(COC(=O)Cc1cc(I)c(O)c(OC)c1)C[C@]1(O)C(=O)C(C)=C[C@@H]41)O2 | · | 0%[39.9 µM] | -1% | -12% | ·
N#CCc1ccccc1 | · | · | 2% | -8% | ·
